The full list was thinned out, with hits kept by preference.
GIRK2 act = Activators of human GIRK2-containing channels; P48051; HEK293 GIRK2/NPY4 cells, thallium flux fluorescence; activation (% efficacy), % for hits at 37.5 µM; 34,000 tested, under 10 active; AID 1259324;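 active = primary screen hit, no activity in plain HEK293 cells, and in GIRK2-only cells above 5% efficacy rising with concentration; inactive = the rest, including fluorescent compounds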;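 also: efficacy is normalized control-subtracted fluorescence 15 s after thallium addition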
AMPAR-TARP mod = modulators of AMPA receptor GluA2-stargazin complexes; O88602+P19491; HEK293 GluA2+stargazin, membrane potential dye (FDSS), glutamate EC50; hits were called plate by plate, in both directions; calls only at 30 µM; 3.5% of 40,000 active;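 active = any of four per-well response measures lying three or more SD from its plate-wide compound average, in either direction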
* hit, by the source's call; i = inactive; . = not tested or not shown; + = active, no number.

SMILES | GIRK2 act | AMPAR-TARP mod
COc1ccccc1C1(CNC(=O)Nc2cccc(C(F)(F)F)c2)CCOCC1 | i | i
O=C(NCCOc1ccc(F)cc1)C(=O)Nc1nccs1 | i | i
Cc1cc(C)n(CCNC(=O)Cn2c3c(c4ccccc42)CCC3)n1 | i | i
O=C(Cn1c(CO)cnc1SCc1c(F)cccc1Cl)NC1CCCC1 | i | +
O=C1c2ccccc2C(O)(Cc2ccccc2)N1CCCN1CCOCC1 (stereo not drawn) | . | i
COc1ccc(NC(=O)Cn2c(=O)n(C(C)C)c(=O)c3nscc32)c(OC)c1 | i | i
CCOC(=O)c1c(C)c(C(=O)NCc2ccco2)c(C)n1CC | i | +
O=c1cc(CCl)c2cc(O)ccc2o1 | . | i
CC(=O)c1ccc(S(=O)(=O)NCC2CCN(C(=O)c3snnc3C)CC2)cc1 | i | .
O=C(NCC1(c2cccs2)CC1)Nc1cccc(C(F)(F)F)c1 | i | i
CCOCCn1c(N2CCN(CC)CC2)nc2c1c(=O)[nH]c(=O)n2C | . | i
CSc1cccc2sc(NC(=O)C3CCCCC3)nc12 | i | i
O=C(c1ccco1)N1CCc2ccc(NS(=O)(=O)Cc3ccccc3)cc21 | i | i
CCC(=O)NCCOc1ccc(-c2cccs2)nn1 | i | i
CC(=O)N1CCc2c(sc3nc(SCc4cccc([N+](=O)[O-])c4)n(Cc4ccco4)c(=O)c23)C1 | i | +
CC(C)C(=O)NCCCn1nc(-c2ccco2)ccc1=O | i | i
CCC(=O)N1c2ccccc2NC2=C(C(=O)CC(C)(C)C2)C1c1ccc(OCc2ccccc2)cc1 (stereo not drawn) | . | +
COc1ccc(S(=O)(=O)Nc2ccc3c(c2)CCCN3S(=O)(=O)c2ccccc2)c(OC)c1 | . | i
CCOc1ccc(C(=O)NCC(O)Cc2ccccc2)cc1 (stereo not drawn) | i | i
COc1ccc(S(=O)(=O)CCC(=O)Nc2nc3ccc(Br)cc3s2)cc1 | i | +
O=C(NCC1CCN(c2ccccn2)CC1)C(=O)Nc1ccc2c(c1)OCCO2 | i | i
Cc1ccc(NC(=O)OCc2ccccc2)cc1N1CCCCC1=O | i | i
COc1ccc(CCNC(=O)CC2CCCCN2S(=O)(=O)c2ccc(F)cc2)cc1 (stereo not drawn) | . | +
CSc1nn(CC(=O)Nc2ccc(Br)cc2)c(N)c1S(=O)(=O)c1ccc(C)cc1 | i | i
CC(C)Cn1c(SCC#N)nc2cc(C(=O)NC(C)C)ccc2c1=O | . | i
SMILES | GIRK2 act | AMPAR-TARP mod
O=c1ccc(-c2ccccc2)nn1CCCNS(=O)(=O)c1cccs1 | i | i
CN(C)S(=O)(=O)N1CCN(c2ccc(Nc3ccncc3)nn2)CC1 | i | i
COc1ccc(-c2noc(C3CCN(S(=O)(=O)c4ccc(C)cc4)CC3)n2)cc1 | i | +
COC(=O)NC(C)c1nc2ccccc2n1C (stereo not drawn) | i | i
CC(C)(C)N1CC(c2nc3ccccc3n2CCOc2ccc(Cl)cc2)CC1=O (stereo not drawn) | . | i
COc1ccc(NC(=O)CSc2nnc(C)c3ccccc23)c(OC)c1 | i | i
O=C(c1cccs1)N(CCCn1ccnc1)c1nc2ccccc2s1 | i | i
O=C(CN1CCC(c2nnc(C3CC3)o2)CC1)NCc1ccc2c(c1)OCO2 | i | i
CC(C)N(CC#CCNS(=O)(=O)c1ccc2ccccc2c1)C(C)C | . | +
COc1cn(CC(=O)Nc2ccc(C)cc2)c(CSc2nc(C)cs2)cc1=O | i | +
CCOC(=O)c1ccc(NC(=O)/C=C2\SC(=O)N(CC(=O)Nc3cccc(C)c3)C2=O)cc1 | . | i
COc1nn(C)cc1C(=O)NCC#CCOc1cccc(C(F)(F)F)c1 | i | .
O=C(CN1CCC(C(=O)NCC2CCCO2)CC1)Nc1ccc(F)cc1 (stereo not drawn) | i | i
Cc1ccc(C(=O)CNC(=O)c2ccc(-c3ccccc3Cl)o2)cc1 | i | i
O=C(Cc1cccs1)N1CCN(c2cc(N3CCCC3)ncn2)CC1 | i | +
CCc1ccccc1NC(=O)c1ccc(Oc2nccc(C)n2)cc1 | i | .
COc1ccc(-c2ccc(SCC(=O)Nc3ccccc3Cl)nn2)cc1OC | . | +
CSc1cccc(C(=O)Nc2nnc(-c3ccn(C)n3)o2)c1 | i | i
COc1ccc(S(=O)(=O)CCCC(=O)Nc2nnc(-c3ccc4c(c3)OCCO4)o2)cc1 | . | i
CCOc1ccccc1NC(=O)Cn1cc(-c2ccccc2)c2ncn(CCOC)c(=O)c21 | i | i
COc1ccc(S(=O)(=O)Nc2nc(C(=O)NCCC3=CCCCC3)cs2)cc1 | i | i
O=C(CS(=O)(=O)Cc1ccccc1)Nc1nc(-c2cc([N+](=O)[O-])cs2)cs1 | i | i
OCCN1CCN(CC(O)COCC(c2ccccc2)c2ccccc2)CC1 (stereo not drawn) | i | .
Cc1ccc(S(=O)(=O)CCCC(=O)N(Cc2ccccc2)Cc2ccccc2)cc1 | i | +
Cc1ccc(S(=O)(=O)N2CCN(c3ccc(F)cc3)CC2)cc1 | . | i
SMILES | GIRK2 act | AMPAR-TARP mod
O=C(NCCn1ncc2c(N3CCCC3)ncnc21)c1ccc(=O)oc1 | . | +
COc1cc(/C=C2\Oc3cc(O)ccc3C2=O)cc(OC)c1OC | . | +
CCc1ccccc1NC(=O)C(=O)NCCc1ccc(Cl)cc1 | i | i
COc1ccc(S(=O)(=O)N2CCCc3cc(NS(=O)(=O)c4cccc(C)c4)ccc32)cc1 | . | +
CCn1c(SCC(=O)N2CCN(C(c3ccccc3)c3ccccc3)CC2)nc2ccccc2c1=O | . | +
Cc1cc(C)c(S(=O)(=O)N2CCN(c3c(C)cccc3C)CC2)c(C)c1 | . | i
COC(=O)C1=C(CS(=O)(=O)c2ccccc2)NC(=O)NC1c1ccc(OC)c(OC)c1 (stereo not drawn) | . | +
O=C(Cc1csc(SCC(=O)c2cccs2)n1)NCc1ccccc1 | i | .
Cc1cccc(NC(=O)c2cc3c(=O)n(C)c(=O)n(C)c3s2)c1C | i | i
CCNC(=O)C1CCN(c2cc(SCC(=O)Nc3ccccc3C)ncn2)CC1 | i | i
COC(=O)c1sc2ccccc2c1S(=O)(=O)Nc1ccc(C)c(Cl)c1 | . | i
CN1CCC(CNC(=O)c2ccccc2Cl)CC1 | . | i
CCOC(=O)c1csc(NC(=O)c2cc3ccccc3o2)n1 | . | +
COCCn1c(-c2ccc([N+](=O)[O-])cc2)nc2sc3ccccc3c(=O)c2c1=O | i | +
CC(C)N1CCc2c(sc(NC(=O)c3ccco3)c2-c2nc3ccccc3s2)C1 | . | +
COc1ccc(S(=O)(=O)N2CCCc3cc(NS(=O)(=O)c4ccccc4)ccc32)cc1 | . | i
O=C(/C=C/c1cc2cc3c(cc2nc1Cl)OCO3)C1CC1 | . | +
CNC(=O)Cc1csc(NC(=O)c2csc(Nc3ccccc3)n2)n1 | i | .
CC(C)(C)NC(=O)N1CCN(c2cc(N3CCOCC3)ncn2)CC1 | i | +
CCOc1ccc(S(=O)(=O)N2CCCC(C)C2)c2ccccc12 (stereo not drawn) | . | i
COc1cccc(NC(=O)Cn2cccc(-c3nc(-c4ccc(Br)cc4)no3)c2=O)c1 | i | +
COc1ccc(Cl)cc1NC(=O)Cc1c(C)[nH]c(=O)[nH]c1=O | i | i
COc1cc(-c2ccc(SCC(=O)Nc3ccccc3C(F)(F)F)nn2)cc(OC)c1OC | i | i

Bioassay records deposited in PubChem BioAssay by several laboratories.
